Pf growth 48h: P. falciparum growth inhibition at 48 hours (one generation); actives 5.9% (n = 310,000); AID 504832; Potency, µM (doses to about 28.7 µM), without a hit: at the top dose activity change, negative = inhibition, most hits filed as inhibitors; P. falciparum luciferase growth in erythrocytes, 48 h; further: potency means the concentration at half of the fitted maximal effect; on the % scale 0 is the no-effect control and ±100 the full control effect
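Erythrocytes infected with P. falciparum carrying an integrated firefly luciferase reporter (2% hematocrit, 0.1% parasitemia final) were exposed to compounds in RPMI 1640 with 0.5% Albumax at 37 C, 5% CO2. Growth inhibition was scored as reduced luminescence.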
Pf growth 96h: P. falciparum growth inhibition at 96 hour, primary screen for plastid delayed-death inhibitors. P. falciparum luciferase reporter growth, 96 h. Potency, µM (series often up to 28.7 µM), for the others: top-dose activity change, negative = inhibition, actives largely listed as inhibitors. actives 6.9% (n = 320,000); further: potency means the concentration at half of the fitted maximal effect; on the % scale 0 is the no-effect control and ±100 the full control effect
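96 h incubation, 37 C, 5% CO2, of luciferase-reporter P. falciparum-infected RBCs (2% hematocrit, 0.05% parasitemia final) with test compounds; endpoint luminescence.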
HCV inhibitor: inhibitors of hepatitis C virus infection | actives 3.4% (n = 340,000) | AID 651820 | Potency, µM (doses to about 41.8 µM), for inactives: at the highest dose activity change, negative = inhibition, hits mostly inhibitors | Huh7.5.1 HCVcc-Cre infection, luciferase reporter, 44 h; further: potency means the concentration at half of the fitted maximal effect; on the % scale 0 is the no-effect control and ±100 the full control effect
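Compounds are dispensed onto cells plated 4 h earlier at 1,000 per well, with HCVcc-Cre virus (about 0.5 moi) added next. Following 44 h of culture, luminescent signal is measured for 15 sec after 15 min with substrate at room temperature.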
HCMV inh: inhibitors of human cytomegalovirus | AID 1259415 | HFF cells, HCMV-luciferase reporter, 72 h; active compounds read low | actives 4.5% (n = 410,000) | activity change, negative = inhibition, % at 57.5 µM; in the data active means activity change below about -60%; inconclusive means no clear call, values can overlap the other calls; inactive means above about -39%; further: on the % scale 0 is the no-effect control and ±100 the full control effect
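Luciferase read-out from HCMV-luciferase-infected HFFs (MOI 1 PFU/cell) 72 h post infection at 37C; compounds added after 16 h cell attachment; activity normalized between buffer-only basal and Salinomycin (10uM) inhibitor controls.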
Shiga toxin inh: inhibitors of Shiga toxin in Vero cells | Vero cells, Shiga toxin protein synthesis inhibition reporter | inhibition, % at 38.7 µM | actives 9.2% (n = 290,000); in the data active means inhibition mostly above about 28%, no sharp cut-off; inactive means mostly below about 43%; further: 0% is about no effect
Cycloheximide cs: counter-screen for Shiga toxin inhibitors: cycloheximide protein synthesis inhibition; cell reporter, cycloheximide protein synthesis inhibition counterscreen; max response, %; actives 12% (n = 300,000); in the data active means max response mostly above about 13%, no sharp cut-off; inactive means mostly below about 14%; further: read at 38.3 µM for the half of the compounds with a filed dose; 0% is about no effect
Starred values were filed as active, the others as inactive; ? = inconclusive; / = not tested or not shown; [ ] = remark or other dose. In the library only some 21% were active in any assay of this set; here they are far more common. Unless noted, the call rests on the fitted dose curve; in most records, active means well fitted inhibition curve with a large enough effect; inconclusive means small, poorly fitted or top-dose-only effect, or another doubt; inactive means no such curve, though single readings can be large or run the other way.

SMILES | Pf growth 48h | Pf growth 96h | HCV inhibitor | HCMV inh | Shiga toxin inh | Cycloheximide cs
Cc1nc2nc(SCC(=O)C(C)(C)C)[nH]c2cc1Br | 17% | -23% | -14% | 12 | 36 | -2
COc1ccc(NC(=O)c2ccco2)c(OC)c1 | 72% | ? | -17% | 68 | 74* | 42*
Nc1ccc2oc(-c3cccc(Br)c3)nc2c1 | 182% | 21% | ? | / | 108 | 43*
CN(Cc1ccc(Cl)c(Cl)c1)C(c1cc2ccccc2o1)c1nnnn1C(C)(C)C (centres undefined) | / | / | / | -78* | / | /
CCO[C@@H]1OC(C(=O)NCc2nc3ccccc3[nH]2)=C[C@H](C(C)(C)C)[C@H]1CCCO | / | / | -9% | -80* | / | /
CCCCOC(=O)c1ccc(NC(=O)Nc2ccc(OC)c(OC)c2)cc1 | / | ? | -19% | 19 | -13 | -4
O=C(Nc1ccccc1)c1ccc(NCC2CCCO2)c([N+](=O)[O-])c1 (centres undefined) | 42% | ? | 3% | 36 | 100* | 68*
CC(C)(C)N=C1NN=C(c2cc3ccccc3o2)CS1 | -87% | ? | ? | 56 | 86* | 30*
CCCOc1ccc(S(=O)(=O)N2CCOCC2)cc1[N+](=O)[O-] | -1% | -22% | 9% | 53 | -10 | -9
Cc1ccccc1OCC(=O)Nc1ccccc1C(=O)OCc1cc(=O)n2ccsc2n1 | / | / | / | 46 | / | /
O=C(CC[C@H]1O[C@@H](n2ccc(=O)[nH]c2=O)[C@H](O)[C@@H]1O)NCC(c1ccccc1)c1ccccc1 | / | / | / | 15 | / | /
O=C(O)c1cc(NN=Nc2ccc(Br)cc2)cc([N+](=O)[O-])c1 | 0% | ? | 5% | -3 | 6 | 6
CCOc1ccc(CCNC(=O)CN2CCN(Cc3ccc(F)cc3)C2=O)cc1OCC | / | -3% | ? | -28 | -3 | -1
COc1ccc(CNC(=O)C2=C(C)C(=O)OC23CCCCC3)cc1 | / | / | / | 36 | / | /
O=C(NC1CCN(Cc2ccccc2)CC1)c1cccc(Br)c1 | 10% | -6% | -29% | ? | -5 | -3
Cc1ccc(Cn2c(C(=O)O)c(CNCc3ccc(C)o3)c3ccc(C)cc32)cc1 | / | / | / | 6 | / | /
COc1cc(/C=C/C(=O)O)cc(S(=O)(=O)Nc2ccccc2Oc2ccccc2)c1OC | ? | -21% | 8% | -28 | 2 | -2
COC(=O)c1cccc(-n2c(CCC(=O)O)ccc2-c2cccs2)c1 | -2% | 25% | 11% | 0 | 49* | 19*
CN1C(=O)N(CC(=O)N2CCN(c3ncccn3)CC2)C(=O)C12CCCCC2 | -7% | 15% | 13% | -21 | / | /
Clc1ccc2nc(N3CCCCC3)[nH]c2c1 | 176% | 58% | ? | 224 | 80* | 37*
CCOC(=O)c1ccccc1NC(=O)COC(=O)CN1C(=O)NC2(CCCC2)C1=O | -15% | 2% | 6% | 35 | -4 | -3
Cc1ccc(C(=O)c2ccccc2C(=O)OCC(=O)NCCc2ccccc2)cc1 | -6% | -15% | -28% | -67* | -8 | 3
Cc1ccc(C(=O)c2cc([N+](=O)[O-])ccc2N2CCOCC2)c(C)c1 | ? | 10µM* | 12% | ? | -20 | -1
CCn1cc(C(=O)NCc2ccco2)c2cc(OC)c(OC)cc2c1=O | 16% | / | -5% | 29 | -8 | 21*
COc1ccccc1NS(=O)(=O)c1cc(N)ccc1N1CCCCC1 | 15µM* | -12% | -8% | ? | -2 | 1
SMILES | Pf growth 48h | Pf growth 96h | HCV inhibitor | HCMV inh | Shiga toxin inh | Cycloheximide cs
CCN(CC)CCCC(C)Nc1nccc2c(Cl)cccc12 (centres undefined) | / | / | 10µM* | -35 | / | /
O=C1c2oc3ccc(F)cc3c(=O)c2C(c2cccc(O)c2)N1CCCN1CCOCC1 (centres undefined) | 25% | 10µM* | 13% | 24 | -12 | -2
O=C(/C=C/C=C/c1ccccc1)c1ccco1 | 144% | 13% | -20% | 42 | 103* | 51*
COc1cc(-c2cnc3c(NC=O)cc(-c4cccc(C(F)(F)F)c4)cn23)cc(OC)c1OC | / | / | / | -67* | / | /
N/C(=N\OS(=O)(=O)c1ccccc1)c1ccccn1 | 1% | -14% | 7% | ? | -5 | 0
Cc1nccn1CC(O)COc1ccccc1 (centres undefined) | 24% | ? | -3% | -2 | 7 | -1

From PubChem BioAssay
